Source: PubChem BioAssay
Polio RdRp inh: inhibitors of poliovirus RNA polymerase binding and polymerization; P03300; poliovirus polymerase elongation, fluorescence polarization; active compounds read low; % elongation, % (compound at 16.7 µg/mL); 150,000 compounds, 0.66% hits; in the data active = % elongation below about 90%
MenB inh: Mtb MenB enzyme inhibition; AID 540299; 100,000 compounds, 0.43% hits; MenB enzyme assay, absorbance read-out; P9WNP5; inhibition, % (concentration not given with the values); in the data active = inhibition above about 21%, passing the limit was not always enough
Mtb MbtI inh: MbtI salicylate synthase inhibition; P9WFX0; purified MbtI enzyme, fluorescence intensity read-out; inhibition, % (concentration not given with the values); 100,000 compounds, 0.89% hits; in the data active = inhibition mostly above about 56%, no sharp cut-off; inactive = mostly below about 77%
Target sequence (P9WFX0 whole entry, looked up): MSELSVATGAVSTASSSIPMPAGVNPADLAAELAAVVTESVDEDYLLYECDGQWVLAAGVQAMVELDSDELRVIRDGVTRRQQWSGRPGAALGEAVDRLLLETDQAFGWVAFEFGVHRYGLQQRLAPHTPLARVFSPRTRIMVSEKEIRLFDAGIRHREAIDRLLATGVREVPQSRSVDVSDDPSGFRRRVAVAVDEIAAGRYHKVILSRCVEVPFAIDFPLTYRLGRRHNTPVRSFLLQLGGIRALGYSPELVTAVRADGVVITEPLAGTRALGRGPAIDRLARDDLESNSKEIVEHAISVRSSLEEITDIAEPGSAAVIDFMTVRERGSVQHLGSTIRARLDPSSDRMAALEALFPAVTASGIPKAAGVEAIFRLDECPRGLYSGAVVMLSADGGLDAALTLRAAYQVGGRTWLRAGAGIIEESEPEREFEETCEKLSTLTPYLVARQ
AID504770: E. coli YBA685 growth inhibition, screen for V. cholerae RctB inhibitors; E. coli YBA685 rctB-dependent plasmid, OD600 growth, 3 h; active compounds read low; 130,000 compounds, 0.27% hits; z-score (test concentration not listed); AID 504770; in the data active = z-score below about -2, passing the limit was not always enough
Numbers without * were called inactive; / = no result shown; ! = not confirmed by another sample. This is a sample that favours compounds with a hit; in the whole collection about 1.4% have one here.

SMILES	Polio RdRp inh	MenB inh	Mtb MbtI inh	AID504770
CCn1c2ccccc2c2cc(NC(=O)Oc3ccccc3)ccc21	102.0	-23.1	101.6	-0.2
COC(=O)c1c(O)cc(=O)[nH]c1N	99.0	-24.0	-3.5	0.15
O=C(O)CCC(=O)N1N=C(c2ccccc2)CC1c1ccc2nccnc2c1 (stereo not drawn)	99.0	49.9*	15.0	-0.6
O=c1ccc2ccccc2o1	101.0	-5.6	-6.3	-0.05
Nc1n[nH]c(C2CCCCC2)n1	101.0	-54.5	-1.8	0.05
O=C(NC1CCCCCC1)c1ccc2c(c1)sc1nc(-c3ccccc3)cn12	107.0	/	/	/
N#C/C(=C(/O)CSc1n[nH]c(=O)[nH]c1=O)c1nc2ccccc2[nH]1	105.0	1.3	77.3*	-0.8
COc1ccc(C)cc1-n1c(SCC(=O)N(C)C2CCS(=O)(=O)C2)nc2ccccc2c1=O (stereo not drawn)	104.0	-4.9	-8.4	-0.25
COc1ccc(Cl)cc1-n1nnc(-c2nc(-c3ccc4c(c3)OCO4)no2)c1C	109.0	/	/	/
CCOc1ccc(C(=O)OC2CC3CCC(C2)N3C)cc1 (stereo not drawn)	103.0	-6.9	-11.4	-0.6
COC(=O)c1sc2cccc(F)c2c1S(=O)(=O)NC(C)c1ccccc1 (stereo not drawn)	111.0	/	/	/
COC(=O)c1cc(Br)c(O)c(Br)c1	/	/	/	0.5
Cc1ccc(N2C(=O)N(c3ccccc3)C(=N)C2=S)cc1Cl	68.0*	1.6	45.1	-0.95
CC(C)(C)C1CCc2onc(C(=O)Nc3sc4c(c3C(N)=O)CCCC4)c2C1 (stereo not drawn)	79.0*	/	/	/
Cc1ccc2oc(=O)c(/C=C(\O)CC(C)C)nc2c1	102.0	69.2*	-0.6	1.1
CCOC(=O)c1c(NC(=O)Cc2ccccc2)sc2c1CCCC2	103.0	/	/	-0.2
CCOC(=O)c1c(NC(=O)c2ccc(S(=O)(=O)N3CCC(C)CC3)cc2)sc2c1CCN(C)C2	90.0*	/	/	/
Cc1c(S(=O)(=O)c2ccc(Cl)cc2)csc1C(=O)NC1CCN(Cc2ccccc2)CC1	102.0	-13.9	-9.7	-1.2
COCCCNC(=O)CCC(=O)NNc1nc2ccccc2c2nc(C)nn12	24.0*	/	/	/
Cc1ccc(-n2c(C)cc(P(=S)(N3CCOCC3)N3CCOCC3)c2C)c(C)c1	92.0	-132.9	68.6*	-0.3
O=C(O)C1C2C=CC(C2)C1C(=O)Nc1cccc(Br)c1 (stereo not drawn)	97.0	26.2*	-2.8	0
COC(=O)c1ccccc1N1C(=O)C=CC1=O	/	/	/	-2.45*
CCOC(=O)CC1Sc2ccccc2N=C1SCC(=O)Nc1ccc(Cl)cc1Cl (stereo not drawn)	110.0	-53.5	95.8*	1.85
NC(=S)N/N=C1/C(=O)c2cccc3cccc1c23	100.0	-12.6	75.6*	-1.15
Cc1cccc(N2CCN(CC(O)CN3C(=O)c4ccccc4C3=O)CC2)c1 (stereo not drawn)	103.0	-24.3	/	-0.8
SMILES	Polio RdRp inh	MenB inh	Mtb MbtI inh	AID504770
CCOC(=O)N1CCN(CC2CCCCC2)CC1	100.0	-5.7	-24.4	-1.6
COC(=O)c1cc(-c2ccc(Cl)cc2)on1	101.0	26.3	/	-0.4
COc1ccc(Cc2nn3c(Cc4ccccc4)nnc3s2)cc1	96.0	-37.0	93.1*	0.2
CCC(CC)NC(=O)c1ccc[nH]c1=S	102.0	-20.9	93.0*	0.2
COC(=O)c1ccc(NC(=O)COc2cccc3ccccc23)cc1	102.0	-36.5	/	-0.15
CCN(CC)P1(=S)N(c2ccccc2)N=C2C=C(C)c3ccccc3N21 (stereo not drawn)	68.0*	-62.8	91.0	0.7
CCN(CC)Cc1cc(Nc2ccnc3cc(Cl)ccc23)ccc1O	101.0	-5.6	24.1	/
S=C(Nc1ccc(Cl)cc1)NN1CCOCC1	105.0	-17.9	-6.8	2
CSC(N)=Nc1ccc(Cl)cc1	/	/	/	-2.55*!
CCS(=O)(=O)Nc1ccc(C(F)(F)F)cc1	100.0	1.2	-10.9	-0.25
O=C(O)C1C2C=CC3(CN(c4ccc(Cl)c(F)c4)C(=O)C13)O2 (stereo not drawn)	100.0	8.1	/	1.95
COc1ccc(C(=O)NCc2ccccc2OC)cc1	101.0	-22.8	-11.1	0.05
CCC(C)NS(=O)(=O)c1ccc(S(=O)(=O)N(Cc2ccc(C)o2)C2CCCC2)cc1 (stereo not drawn)	102.0	32.5*	-2.4	0.9
CC(=O)[C@H]1CCC2C3CCC4=CC(=O)CC[C@]4(C)C3CC[C@@]21C (stereo partly drawn)	102.0	-4.4	-24.8	-1
O=C(O)CSC1=NCCCN1	99.0	1.5	3.2	0.35
CSc1nc2ccc(I)cc2c(=O)n1C	98.0	0.0	1.9	0.85
COc1ccc(-c2n[nH]c(=S)n2/N=C/c2c(C)nn(-c3ccccc3)c2C)cc1OC	101.0	-17.2	1.8	0.9
CCCNc1ncccc1C(N)=O	101.0	34.8*	88.7	1.2
COc1ccc(C2C(C#N)=C(N)OC3=C2C(=O)CCC3)cc1 (stereo not drawn)	102.0	-19.0	11.3	-0.15
Cc1nn(-c2ccccc2)c2c1-c1sc(C(=O)N3CCCC3)cc1CC2	101.0	-13.3	128.3	-0.3
Cc1ccc(-c2cn3c4ccccc4nc3n2CCCN2CCCCC2)cc1	90.0*	-8.6	/	-0.85
CC(C)(C)N(C(=O)c1ccc(S(=O)(=O)N2CCCC2)cc1)C(=O)N1CCCCC1	/	10.3	15.5	1.45
CCOc1ccc(NC2=CC(=O)CCC2)cc1	101.0	2.8	-11.3	-1
CC(C)=CCCC1=NN(C=O)C(C)(CCC=C(C)C)C1 (stereo not drawn)	101.0	-11.7	-2.8	-0.35
CCn1c(CCC(=O)N2CCN(c3ccccn3)CC2)nc2cc(S(N)(=O)=O)ccc21	55.0*	-1.1	103.1	0.05
SMILES	Polio RdRp inh	MenB inh	Mtb MbtI inh	AID504770
CN1/C(=C\C(=S)NC(=O)c2ccco2)C(C)(C)c2ccccc21	110.0	-187.4	21.4	-0.4
CNC1(C#N)CCC(C)CC1 (stereo not drawn)	103.0	-40.9	-9.1	-2.3*
CCOC(=O)NC(=S)c1ccc(OC)cc1	82.0*	-7.2	78.5*	-0.6
Cc1ccc(C(=S)N2CCOCC2)cc1	98.0	1.3	97.2*	0
CCOC(=O)CC(NC(=O)N1CCC(CN2CCC(C)CC2)CC1)c1ccccc1 (stereo not drawn)	49.0*	/	/	/
CCCCCOc1ccc(C(=O)CCN2CCOCC2)cc1	103.0	-7.4	92.3*	0.05
c1ccc2sc(N3CCOCC3)nc2c1	/	/	/	-0.75
COc1cc(C(=O)Sc2ccc(Cl)cc2)cc(OC)c1OC	84.0*	-27.6	/	2.65
O=C1CCCC(=O)C1C(c1ccc(-c2cc(C(F)(F)F)ccc2Cl)o1)C1C(=O)CCCC1=O	102.0	-20.2	98.8*	-0.85
CN(C)C(=S)NC(=O)c1ccccc1	99.0	-0.7	7.2	-0.05
N#CCc1nc(-c2cccc(Cl)c2)n[nH]1	101.0	11.5	74.2*	0.85
C/C(=N\NC(=O)C(F)(F)F)c1ccccc1O	103.0	34.1*	1.2	1.05
CCN(CC)C(=O)COc1ccccc1C(=O)NCc1ccccc1	102.0	27.5*	-5.8	-0.45
CC(=O)c1c(CC(=O)O)[nH]n(-c2nc3ccccc3s2)c1=O	101.0	-16.2	59.7*	1.9
CCC(N)C(=O)c1ccc(Cl)cc1 (stereo not drawn)	101.0	32.3*	3.2	-0.45
COc1ccc(Cl)cc1CN1CCCCC1	110.0	-14.1	/	-1.4
CCC(CO)N=Cc1c(O)n(-c2ccccc2F)c(=O)c2ccccc12 (stereo not drawn)	101.0	/	-0.3	0.45
Cn1c(SCC(=O)NC(=O)Nc2ccccc2F)nc2cc(S(N)(=O)=O)ccc21	85.0*	-38.5	96.0*	-0.3
C/C(=N\NC(=S)Nc1ccccc1C)c1ccc(O)cc1	75.0*	-59.4	93.4	0.45
